The entries come from a sample that favours hits as a whole.
Mac1 fbg enh: enhancers of human CD11b/CD18 binding to fibrinogen. 93,000 compounds, 0.07% hits. activation, % at 10 µM. K562 CD11b/CD18 adhesion to fibrinogen, ATPlite luminescence;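 active = 10 µM primary screen giving 50% or more activity, confirmed by 40% or more on retest at that dose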
DAT uptake mod: human DAT dopamine uptake with cocaine, either direction. Q01959. LLC-PK1 hDAT cells, [14C]-dopamine uptake with cocaine IC80; actives deviate in either direction. B-score at 10 µM. 110,000 compounds, 1.3% hits;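 active = Z score or B-score, a plate-position-corrected score, falls beyond the plate's 99.7% confidence bounds, in either direction; inactive = both scores lie inside the 99.7% bounds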;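 note: scored against the spread of the other compound wells on the same plate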
D1 mod: allosterically modulates the human D1 dopamine receptor | P21728 | HEK293 D1, CRE-luciferase, dopamine EC30 potentiation; actives deviate in either direction | B-score at 10 µM | 58,000 compounds, 5.9% hits;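 active = luminescence count or its row- and column-corrected plate score outside the 99.7% band of the plate's sample wells, on either side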
FAK inh: blocks human focal adhesion kinase activity | inhibition, %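 (tested at 7 µM)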 | Q05397 | 97,000 compounds, 0.84% hits | AID 727 | biochemical FAK kinase activity assay; in the data active = inhibition above about 19%;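 note: 0% = DMSO and 100% = reference compound high control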
PTK2B oligo ant: antagonists of human Pyk2 oligomerization | Q293 cells, Pyk2 FERM NanoBiT luminescence; active compounds read low | z-score (the deposit names both 25 µM and 10 µM) | 99,000 compounds, 0.83% hits;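 active = Z-score of -3 or lower, scaled per plate to the spread of control and sample wells; inactive = z-score above -3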;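 note: negative z-score means lost luminescence so less FERM oligomerization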
Target sequence (Q14289 whole entry, looked up): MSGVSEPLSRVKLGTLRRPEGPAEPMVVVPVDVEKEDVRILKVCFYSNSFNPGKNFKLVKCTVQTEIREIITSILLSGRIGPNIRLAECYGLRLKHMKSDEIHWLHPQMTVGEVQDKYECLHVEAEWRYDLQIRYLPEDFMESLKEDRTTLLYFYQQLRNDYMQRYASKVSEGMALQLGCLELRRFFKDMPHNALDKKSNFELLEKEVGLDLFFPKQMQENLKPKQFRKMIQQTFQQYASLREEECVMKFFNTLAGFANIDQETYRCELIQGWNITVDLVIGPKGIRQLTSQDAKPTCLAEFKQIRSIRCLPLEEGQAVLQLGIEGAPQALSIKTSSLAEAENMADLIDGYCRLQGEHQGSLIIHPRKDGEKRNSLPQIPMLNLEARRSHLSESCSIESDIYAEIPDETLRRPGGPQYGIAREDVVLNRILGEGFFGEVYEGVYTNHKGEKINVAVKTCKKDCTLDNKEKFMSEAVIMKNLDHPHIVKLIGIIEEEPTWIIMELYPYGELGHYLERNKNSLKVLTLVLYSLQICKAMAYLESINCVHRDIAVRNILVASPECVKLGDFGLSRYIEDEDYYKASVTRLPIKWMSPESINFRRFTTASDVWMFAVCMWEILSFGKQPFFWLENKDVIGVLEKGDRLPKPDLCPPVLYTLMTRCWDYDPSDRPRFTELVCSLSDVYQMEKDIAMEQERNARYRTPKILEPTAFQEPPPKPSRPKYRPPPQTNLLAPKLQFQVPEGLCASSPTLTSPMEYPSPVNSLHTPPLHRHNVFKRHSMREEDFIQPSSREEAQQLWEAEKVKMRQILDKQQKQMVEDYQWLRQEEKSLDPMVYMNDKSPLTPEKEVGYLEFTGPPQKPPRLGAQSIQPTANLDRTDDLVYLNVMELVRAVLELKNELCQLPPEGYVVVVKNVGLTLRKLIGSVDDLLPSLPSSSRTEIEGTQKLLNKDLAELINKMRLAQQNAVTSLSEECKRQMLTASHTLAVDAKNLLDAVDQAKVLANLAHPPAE
CD11b adhes inh: blocks human CD11b/CD18 adhesion to fibrinogen. P05107+P11215. K562 CD11b/CD18 adhesion to fibrinogen, ATPlite luminescence; Mn2+ added to activate the integrin. inhibition, % at 10 µM. 93,000 compounds, 0.54% hits;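 active = primary inhibition of 50% or more at 10 µM, then 40% or more on retest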
Starred values were filed as active, the others as inactive; nt = no result given.

SMILES	Mac1 fbg enh	DAT uptake mod	D1 mod	FAK inh	PTK2B oligo ant	CD11b adhes inh
CC1=C(C(=O)OC2CCCC2)C(c2ccc(C)o2)C2=C(CC(c3cccs3)CC2=O)N1 (configuration not stated)	0.1	0.375	0.244	3.1	-1.46	35.6
COc1cccc(N2CCN(c3ncnc4c3[nH]c3ccc(F)cc34)CC2C)c1 (configuration not stated)	nt	0.94	-5.25*	5.2	-1.81	nt
Cc1ccc(S(=O)(=O)Nc2ccc3nc(-c4cccn4C)[nH]c3c2)cc1	1.0	-2.87*	0.416	4.4	-0.28	2.2
Cc1cccc(C(=O)Oc2ccccc2-c2nnco2)c1	10.2	-0.149	nt	-1.6	2.71	-3.2
O=C(CSc1nc2ccccc2o1)Nc1ccccc1N1CCOCC1	-1.7	-1.16	nt	-0.9	0.7	2.5
COc1ccc(C(NC(C)=O)c2ccc3cccnc3c2O)c(OC)c1 (configuration not stated)	-4.9	1.03*	1.89	nt	-1.81	-3.0
Cc1cccc(-n2ccnc2SCC(=O)Nc2ccc3c(c2)OCCO3)c1	9.5	1.84*	-1.38	-1.4	-1.7	2.7
CCc1nnc(NS(=O)(=O)c2ccc(NC(=S)NC(=O)/C=C/c3ccc(C(C)C)cc3)cc2)s1	nt	1.51	nt	16.7	-1.11	nt
COc1ccc(C2=NC(=O)/C(=C\c3cc(OC)c(OC)c(OC)c3)O2)cc1	11.9	nt	nt	nt	nt	18.3
O=C1NCCCC2c3cc(O)c4ccccc4c3OC12N1CCCCC1 (configuration not stated)	-2.2	-3.42*	0.000953	16.7	nt	-10.3
COc1cccc(C(=O)N(C)c2nnc(-c3ccncc3)s2)c1	nt	nt	nt	1.4	0.36	nt
N#Cc1c(N2CCN(C(=O)c3ccccc3)CC2)nc(-c2ccccc2)c2c1CCCC2	-6.2	-0.566	nt	1.4	-2.35	12.8
O=C(CSc1nnc(-c2cccs2)n1Cc1ccccc1)NCc1ccc2c(c1)OCO2	-3.2	2.05	nt	1.0	-0.94	-4.1
Cc1cccc(NC(=O)C2(c3cccs3)CCOCC2)n1	-3.2	nt	nt	nt	nt	6.3
O=C(c1cccc(COc2ccc(Cl)cc2Cl)c1)N1CCN(c2ccccn2)CC1	-8.2	0.748	-2.73	7.2	-1.41	82.3
O=C(/C=C/c1ccc(Cl)cc1Cl)NCc1ccncc1	-2.4	2.27*	nt	-1.9	-0.88	10.7
O=C(NCc1ccc(F)cc1)C(=O)NCC1OCCN1C(=O)c1ccc(Cl)cc1 (configuration not stated)	nt	2.43*	nt	nt	nt	nt
Cc1cc2nc(-c3cccnc3SCC(=O)NCc3ccco3)[nH]c2cc1C	nt	-1.48	-3.88*	7.9	0.21	nt
COc1cc(/C=C(/C#N)c2nc3ccccc3[nH]2)ccc1OCC(=O)Nc1ccccc1C	204.0*	1.42	nt	14.1	-0.58	-3.0
COC(=O)C1N[C@@H]([C@@H](NC(=O)COc2ccccc2)C(=O)NC2CC2)SC1(C)C (some centres not stated)	nt	-0.571	nt	nt	nt	nt
C=CCNc1ncnc2c1cnn2-c1ccc(C)cc1C	-0.7	-0.00129	-1.27	nt	nt	-8.2
CN(c1ccccc1)S(=O)(=O)c1cc(C(=O)N2CCN(c3ccccn3)CC2)ccc1Cl	-4.7	-0.0407	-3.27*	-3.2	-0.92	-16.0
CN1C(=O)CC(N2CCN(C(=O)CN3CCCC3)CC2)C1=O (configuration not stated)	-8.0	0.251	-2.75*	nt	0.47	10.6
O=C(NCC1CC1)C1(C(F)(F)F)C/C(=C\Cc2ccccc2)CCCO1 (configuration not stated)	nt	-1.65	nt	nt	nt	nt
Clc1ccc(-c2nnc(SCc3ccon3)o2)c(Cl)c1	-0.6	1.32	-4.7*	-2.3	0.31	11.8
SMILES	Mac1 fbg enh	DAT uptake mod	D1 mod	FAK inh	PTK2B oligo ant	CD11b adhes inh
CC1=C(C(=O)OCc2ccccc2)C(c2ccccc2OS(=O)(=O)c2ccc(C)cc2)NC(=O)N1CCCC(=O)O (configuration not stated)	nt	2.5*	nt	nt	nt	nt
COc1ccc(C2C3=C(CC(C)(C)CC3=O)Nc3cc4c(cc32)OCO4)cc1 (configuration not stated)	-0.4	2.46*	nt	6.2	-1.26	-0.2
O=C(O)c1cnc(-c2ccccc2)nc1Sc1ccccc1	nt	-0.144	nt	-9.0	0.12	nt
COc1ccc(-c2cc(C(=O)N3CCCc4ccccc43)no2)cc1OC	-2.9	-0.304	1.37	0.9	-2.07	13.2
CCN(CC)c1ccc(NC(=O)CN2CCN(CC(=O)Nc3ccccc3F)CC2)cc1	8.9	2.46*	0.723	-1.5	0.98	4.5
CN(CCCC(=O)Nc1ccncc1)S(=O)(=O)c1ccc(Cl)cc1	-5.9	2.21	-1.38	7.0	0.84	50.3*
Cc1ccc(NC(=O)Cn2cnc3sc(C(=O)NCc4ccco4)c(C)c3c2=O)cc1Cl	-1.9	0.52	nt	-2.1	-3.26*	-15.7
COC(=O)C1=CN(C(C)C)C=C(C(=O)OC)C1c1cc(Br)c(OC)c(OC)c1	nt	1.4	nt	-3.1	-3.61*	nt
N#Cc1cccc2cnccc12	-0.1	-2.9*	-0.908	nt	0.6	4.9
Cc1ccc(-c2cnc(NC(=O)c3cccc(Br)c3)s2)c(C)c1	-3.0	0.988	nt	6.4	0.99	14.3
O=C1C2C3C=CC(C2C(=O)N1C1CCCCC1)C1C2C(=O)N(C4CCCCC4)C(=O)C2C31 (configuration not stated)	4.8	nt	nt	nt	nt	5.2
O=C1CC(NCCC2=CCCCC2)C(=O)N1c1cccc(Cl)c1Cl (configuration not stated)	nt	3.54*	nt	-7.8	nt	nt
COc1ccc(-n2nnnc2SC(C)C(N)=O)cc1 (configuration not stated)	-0.9	-5.16*	0.0741	-5.5	-0.89	-5.8
CCOC(=O)c1ccccc1NC(=O)Cn1c(=O)n(Cc2ccccc2)c(=O)c2c(C)c(C)sc21	0.2	nt	nt	nt	nt	-18.2
Cc1ccc(Cn2c(NS(=O)(=O)c3ccccc3)nc3ccccc32)cc1	nt	-0.916	nt	2.6	-1.39	nt
COc1ccc(C(=O)Nc2sc(C)c(-c3ccccc3)c2C#N)cc1OC	-5.6	0.0163	nt	-2.4	-0.91	24.7
CCC(=O)NS(=O)(=O)c1ccc(-c2c(-c3ccccc3)noc2C)cc1	nt	-0.11	nt	nt	nt	nt
CCc1nnc(NC(=O)c2cc3ccccc3oc2=O)s1	-1.6	-8.92*	-0.927	12.2	0.58	-23.8
Cc1ccc(OC(=O)c2cccc(C(=O)Oc3ccc(C)cn3)n2)nc1	-0.7	-8.02*	0.137	2.2	nt	21.4
O=C(CSc1nnc(Nc2ccccc2)s1)Nc1ccc(S(=O)(=O)N2CCOCC2)cc1	-5.2	0.378	nt	-1.7	-2.73	32.8
C=CCc1ccccc1OCC(O)CN1CCN(c2ccccc2OC)CC1 (configuration not stated)	2.1	-0.711	-6.07*	-2.0	0.71	18.9
C/C(=N\OC(=O)c1ccc(OC(C)C)cc1)c1ccc(C)c(C)c1	-5.8	0.506	nt	1.3	1.25	65.6*
COC(=O)C1NC(=O)N2C(C(=O)OC)C(C)(C)S[C@H]12 (some centres not stated)	nt	-0.345	nt	nt	nt	nt
Cc1ccc(C)c(NC(=O)C2CCCN2/C=C/C(=O)C(F)(F)F)c1 (configuration not stated)	-4.1	nt	nt	nt	nt	-22.2
O=C(Cn1ncc(Cl)c(Cl)c1=O)N1CCN(S(=O)(=O)c2ccc3ccccc3c2)CC1	26.7	nt	nt	nt	nt	-24.4

Screening results as filed in PubChem BioAssay.
